High-throughput results (PubChem BioAssay)
Fluor 339 460: intrinsic fluorescence of library compounds, ex339/em460 – biochemical, MLSMR library, data from DPM-DC assay, artefact control, profiling panel. compound autofluorescence, ex339/em460 nm, NADH buffer; active compounds read high; 1 = no-compound wells, NADH background. fluorescence fold increase at 10 µM. actives 5.5% (n = 65,000). AID 709;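 active = at 10 µM, mean starting fluorescence two-fold or more over control wells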;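 also: signal is the first read of a kinetic run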
MK inhibit: inhibitors of Streptococcus pneumoniae mevalonate kinase. purified MK, PK/LDH-coupled NADH absorbance 340 nm. inhibition, % at 10 µM. actives 0.48% (n = 65,000);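 active = ranked among the strongest by inhibition in the single 10 µM screen, a fixed top-ranked set picked for dose follow-up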
Spn PMK inh: inhibitors of Streptococcus pneumoniae phosphomevalonate kinase. purified PMK, PK/LDH-coupled NADH absorbance 340 nm. inhibition, % at 10 µM. actives 0.49% (n = 65,000);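 active = top-ranked compounds by inhibition in the single 10 µM screen, taking a fixed number of the strongest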;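 also: 0% = full reaction with DMSO carrier and 100% = background rate without enzyme reaction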
Spn DPM-DC inh: S. pneumoniae DPM-DC inhibition | actives 0.49% (n = 65,000) | AID 556 | purified DPM-DC, PK/LDH coupled NADH fluorescence | calls only at 10 µM;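 active = the 320 compounds with the highest percent inhibition in the single-dose primary screen, excluding strongly autofluorescent ones, cut at about 32% in these data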;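 also: kinetic rate of NADH fluorescence loss reporting ADP formed by the decarboxylase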
A340 absorber: compound absorbs light at 340 nm; compound absorbance at 340 nm, fold over control; fold change at 10 µM; 65,000 tested, under 10 active; AID 708;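 active = at 10 µM dose, initial 340 nm absorbance at least 2 fold that of control wells; inactive = change under 2 fold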;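 also: initial absorbance extrapolated from kinetic A340 decline of NADH oxidation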
NADH enzymes: inhibition of NAD/NADH coupling enzymes, library profiling; coupled PK/LDH NADH assays, four targets; AID 774; IC50, µM (highest dose often 10 µM), inactives show at the top dose inhibition; actives 0.02% (n = 65,000);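 active = single-dose screening hits from any of four coupled enzyme assays that gave an IC50 when retested across doses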;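 also: the DPM-DC format reads NADH fluorescence rather than 340 nm absorbance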
Starred values were filed as active, the others as inactive; i = inactive; . = not tested or not shown; + = active, no number. This is a sample that favours compounds with a hit; in the whole collection about 6.5% have one here.

SMILES	Fluor 339 460	MK inhibit	Spn PMK inh	Spn DPM-DC inh	A340 absorber	NADH enzymes
Cc1ccc(N2CC(C(=O)NCC3CCCO3)CC2=O)cc1Cl (stereo not given)	1.1	3.0	2.0	i	1.01	3.0%
Cn1c(=O)[nH]c(=O)c2c1nc(NC1CCCCC1)n2CCO	1.06	0.0	1.0	i	1.03	1.0%
CCN(CC(=O)Nc1ccc2c(c1)OCCO2)c1nc(-c2cccnc2)nc2ccccc12	1.07	7.0	23.0	i	1.07	15.0%
CCN(CC)CCNc1nc2ccccc2n1C	1.11	4.0	0.0	i	1.03	1.0%
CCOc1ccccc1C(=O)Nc1ccc2nc(N3CCN(c4ncccn4)CC3)cc(C)c2c1	2.23*	4.0	9.0	.	1.13	7.0%
CSc1nc(NC(C)(C)C)nc(Oc2ccc(=O)[nH]n2)n1	1.02	6.0	9.0	i	0.98	2.0%
CCc1cc(=O)oc2cc(C)cc(O)c12	1.06	6.0	15.0	i	1.07	7.0%
CCOC(=O)CCc1c(C)c2ccc(O)cc2oc1=O	3.69*	9.0	14.0	.	1.12	12.0%
CCCn1c(=O)c(C(=O)Nc2nnc(CC)s2)c(O)c2ccccc21	1.19	5.0	3.0	i	0.99	3.0%
c1coc(CNc2ncnc3sc4c(c23)CCCCC4)c1	1.02	4.0	16.0	i	1.01	7.0%
CCN1CCN(Cc2c(O)ccc3c(=O)c(-c4ccccc4OC)coc23)CC1	5.04*	3.0	12.0	.	1.1	8.0%
Cn1cc(C(=O)c2ccc(Cl)cc2)cc1-c1nc2ccccc2n1C	1.24	0.0	3.0	i	1.11	1.0%
O=C(c1ccc(CS(=O)(=O)Cc2ccc(Cl)cc2)o1)N1CCCC1	1	2.0	26.0*	i	0.99	9.0%
Cc1ccc2oc(C(=O)Nc3c(C)n(C)n(-c4ccccc4)c3=O)c(C)c2c1	1.05	10.0	7.0	i	1	3.0%
Cc1ccccc1Cn1ccc(NC(=O)c2cc3nc(-c4ccco4)cc(C(F)(F)F)n3n2)n1	3.83*	4.0	12.0	.	1.1	8.0%
CCOc1ccc2[nH]c(=O)c(CN(C(=O)N3CCOCC3)C3CC3)cc2c1	3.77*	0.0	14.0	.	1.06	7.0%
COc1ccccc1N1C(=O)c2ccccc2NC1c1ccncc1 (stereo not given)	2.11*	12.0	0.0	.	1.02	3.0%
CCOC(=O)c1nnn(-c2nonc2N)c1-c1cccs1	1.05	0.0	18.0	i	1.01	6.0%
O=C(C1CCC1)N1CCN(Cc2ccccc2)CC1	1.09	11.0	7.0	i	0.94	6.0%
Cc1ccc(-n2ncc3c(=O)n(CC(=O)Nc4cccc(Cl)c4)cnc32)cc1C	2.7*	3.0	9.0	i	0.98	4.0%
C/C=C/Cn1c(N(C)Cc2ccccc2)nc2c1c(=O)[nH]c(=O)n2C	0.54	0.0	11.0	+	1.05	16.0%
Cc1cc(N2CCN(c3nc(N4CCOCC4)nc4ccccc34)CC2)c2ccccc2n1	2.13*	3.0	6.0	i	1.07	7.0%
CCOC(=O)C1CCN(Cc2ccc(OC)c(C)c2OC)CC1	1	48.0*	16.0	i	0.98	9.0%
O=C(Nc1ccccn1)c1cccc(S(=O)(=O)N2CCOCC2)c1	0.95	10.0	6.0	i	1.03	7.0%
NC(=O)c1c(C(F)(F)F)cc(-c2ccccc2)nc1NCCO	3.74*	7.0	9.0	.	1.09	8.0%
SMILES	Fluor 339 460	MK inhibit	Spn PMK inh	Spn DPM-DC inh	A340 absorber	NADH enzymes
Cc1cc(N2CCOCC2)nc2ccc(NC(=O)CCC(=O)N3CCCC(C)C3)cc12 (stereo not given)	4.83*	7.0	6.0	.	1.06	7.0%
COc1ccc2[nH]cc(C(=O)CN3CCC(C)CC3)c2c1	1.12	8.0	0.0	i	1.01	3.0%
COCC(=O)N(Cc1cc2cc(OC)ccc2[nH]c1=O)c1ccccc1	2.69*	8.0	0.0	i	1.01	3.0%
COC(=O)c1c(C#N)c(N)nc2c1CCC2	2.97*	11.0	3.0	.	1	3.0%
Clc1cccc(-c2ccc(/C=N/n3cnnc3)o2)c1	1.23	7.0	0.0	+	1.26	3716µM*
Cn1cnnc1SCC(=O)c1cc2ccccc2oc1=O	1.02	7.0	6.0	i	1.01	8.0%
CCc1cc(N2CCOCC2)cc2c1[nH]c1ccccc12	3.95*	9.0	3.0	.	1.01	6.0%
CCOc1ccc(OCC)c(NC(=O)CN2CCN(c3cccc(C)c3)C(C)C2)c1 (stereo not given)	1.04	42.0*	3.0	i	1.04	15.0%
O=C(Cc1ccc(Cl)cc1)Nc1ccc(-c2nnc(-c3ccco3)o2)cc1	1.49	12.0	0.0	i	1.18	12.0%
COC(=O)C1=C(C)OC(N)=C(C#N)C1c1cc(OC)c(OCC(N)=O)cc1Cl (stereo not given)	1.31	48.0*	37.0*	+	1.03	41.0%
COc1ccc(C(=O)Nc2ccc(N3CCN(c4ccc(OC)cc4)CC3)c(C#N)c2)cc1	5.12*	7.0	14.0	.	1.03	11.0%
Cn1c(/C=N/c2nc3ccccc3[nH]2)nc2ccccc21	1.16	7.0	5.0	i	1.03	6.0%
Cc1nc2nc(C)c(CCC(=O)N3CCOCC3)c(C)n2n1	0.68	4.0	6.0	+	1	15.0%
Cc1cccc(NC(=O)c2cnc3sccn3c2=O)c1	1.04	6.0	1.0	i	1.23	5.0%
O=C(c1ccco1)N1CCN(Cc2nnnn2CCc2ccccc2)CC1	1.05	5.0	25.0	i	1.01	10.0%
c1cncc(Nc2nc(-c3cccs3)cs2)c1	1.12	7.0	0.0	i	1.03	3.0%
Nc1c(C(=O)NC2CC2)c2nc3ccccc3nc2n1-c1ccc2c(c1)OCO2	3.24*	10.0	2.0	.	1.08	6.0%
CCOC(=O)CSc1nc(N)c(C#N)c(-c2ccc(OC)cc2)c1C#N	1.11	13.0	7.0	i	1.04	7.0%
COc1ccccc1NC(=O)N1CCc2[nH]c3ccc(Cl)cc3c2C1	1.07	6.0	10.0	i	1.03	5.0%
Cc1cc(=O)c2n(Cc3ccc(Cl)cc3)nc[n+]2[nH]1	1.13	1.0	1.0	i	1.02	1.0%
O=C(c1ccc2c(c1)OCO2)N(c1ccc(Cl)cc1)C1C=CS(=O)(=O)C1 (stereo not given)	1.09	11.0	10.0	i	0.98	7.0%
CC(C)CCn1nnnc1C(c1ccc(F)cc1)N1CCN(C(=O)c2ccco2)CC1 (stereo not given)	1.05	0.0	26.0*	i	1.01	9.0%
CCN(CC)C(=O)Oc1ccc2c(=O)c(-c3ccc(OC)cc3)c(C)oc2c1	1.2	7.0	11.0	i	1.02	6.0%
